# Bioassay records: PubChem, National Center for Advancing Translational Sciences (NCATS)
# Only some compounds are listed: those with a hit (about 2.4% of all), similar ones and a draw of the others.
# D2 ag-1: Beta-Arrestin HTS for Positive Allosteric Modulators of the Human D2 Dopamine Receptor: Agonists; hit rate 0.084% among 360,000; activation, % (concentration not given with the values); D(2) dopamine receptor (Homo sapiens), P14416; DiscoveRx PathHunter D2 beta-arrestin, luminescence, 90 min; 100% = 57 uM dopamine signal; in the data active means activation above about 40%
# Target sequence (P14416 whole entry, looked up): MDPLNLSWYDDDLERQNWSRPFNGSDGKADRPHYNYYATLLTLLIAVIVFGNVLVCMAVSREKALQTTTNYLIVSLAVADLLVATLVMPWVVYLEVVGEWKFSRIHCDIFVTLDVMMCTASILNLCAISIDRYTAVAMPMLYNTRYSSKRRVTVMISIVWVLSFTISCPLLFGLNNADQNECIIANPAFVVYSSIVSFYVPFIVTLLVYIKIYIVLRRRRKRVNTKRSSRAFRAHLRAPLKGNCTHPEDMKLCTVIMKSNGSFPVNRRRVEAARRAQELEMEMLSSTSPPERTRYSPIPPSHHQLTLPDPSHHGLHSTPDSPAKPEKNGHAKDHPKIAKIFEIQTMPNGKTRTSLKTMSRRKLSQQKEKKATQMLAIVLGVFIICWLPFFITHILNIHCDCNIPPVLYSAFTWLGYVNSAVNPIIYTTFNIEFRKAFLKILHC
#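 DiscoveRx PathHunter D2 beta-arrestin cells (2,100/well) attached overnight, then compound-stimulated 90 min at 37 C in HBSS/10 mM HEPES/0.1% Tween-20 buffer; beta-galactosidase complementation read by luminescence after 1 h at ambient temperature. Dopamine 57 uM final (EC100) as control.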
# D2 PAM-1: Beta-Arrestin HTS for Positive Allosteric Modulators of the Human D2 Dopamine Receptor: Potentiators; DiscoveRx D2 beta-arrestin cells, luminescence, 90 min; 100% = 57 uM dopamine signal; hit rate 0.23% among 360,000; potentiation, % (test concentration not listed); D(2) dopamine receptor (Homo sapiens), P14416; in the data active means potentiation above about 50%
#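 D2 cells co-treated with compound plus 50 nM dopamine (EC20) for 90 min at 37 deg C to detect potentiation. Beta-arrestin recruitment was read as enzyme-fragment luminescence after 1 h at ambient temperature. Full response was set by 57 uM dopamine.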
# D2 ag-2: HTS Assay for Allosteric Agonists of the Human D2 Dopamine Receptor: Primary Screen for Agonists; D(2) dopamine receptor (Homo sapiens), P14416; HEK293 T-REx D2 cells, calcium flux agonist mode; activation, % at 2 µM; hit rate 0.53% among 340,000; AID 485358, 2010;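 active means activation over 3 SD above normal in the single-dose calcium agonist read, cut at about 30% in these data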
#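 Tetracycline-induced HEK293 Trex cells with D2 receptor force-coupled to calcium signaling, plated overnight at 30 C and loaded with no-wash calcium dye. Calcium flux read kinetically for 180 s after compound addition; responses flag agonists.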
# D2 antag: HTS Assay for Allosteric Antagonists of the Human D2 Dopamine Receptor: Primary Screen for Antagonists. D(2) dopamine receptor (Homo sapiens), P14416. HEK293 TREx D2 cells, calcium flux, dopamine EC80. inhibition, % at 10 µM. hit rate 2% among 340,000. AID 485344, 2010; in the data active means inhibition above about 30%; inactive means below that, where a call was filed
#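 Overnight-induced (tetracycline, 30 C) HEK293 T-REx cells carrying force-coupled D2 receive a no-wash calcium dye, then compound, then EC80 dopamine at 180 s; signals are read kinetically throughout.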
# D2 PAM-2: HTS Assay for Positive Allosteric Modulators of the Human D2 Dopamine Receptor: Primary Screen for Potentiators; potentiation, % at 10 µM; HEK293 T-REx D2, calcium flux, EC20 dopamine potentiation; D(2) dopamine receptor (Homo sapiens), P14416; hit rate 0.34% among 340,000; AID 485347, 2010;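 active means potentiation over 3 SD above the plate norm, cut at about 30% in these data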
#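 Tetracycline-induced Hek293 Trex D2 cells, force-coupled to calcium, loaded with no-wash calcium dye. Compound added with 180 s kinetic read for agonism, then EC20 dopamine and a further 180 s read for potentiation.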
# Hits are given with their value; 0 = inactive; ? = inconclusive; - = not tested or not shown.
SMILES,D2 ag-1,D2 PAM-1,D2 ag-2,D2 antag,D2 PAM-2
O=C(CCc1ccc(Oc2cc([N+](=O)[O-])cc([N+](=O)[O-])c2)cc1)N1CCCCC1,?,58,0,0,0
O=C(OCCc1cc2ccccc2c(=O)o1)c1ccc(F)cc1,0,0,0,0,0
Cc1ccccc1CCNC(=O)c1ccc(NC(=O)N2CC(C)Sc3ccccc32)cc1 (stereo not given),-,-,0,-,0
Cc1cc(NC(=O)CN2CC(C)OC(C)C2)n(-c2nc3ccccc3s2)n1 (stereo not given),0,0,0,34,0
CN=c1scc(-c2ccc([N+](=O)[O-])cc2)n1/N=C/c1ccco1,0,0,0,0,0
CCCCC(=O)OCc1cc(=O)n2nc(C3CCCCC3)sc2n1,-,-,0,-,0
O=C(NCCC(=O)N(Cc1ccco1)Cc1cccs1)c1ccc(Br)cc1,0,0,0,41,0
CCN(CC)CCOc1c(C)cccc1Cl,0,0,0,62.0,0
Cc1cc(C)c2c(CC(=O)Nc3nnc(C(C)C)s3)coc2c1,-,-,0,-,0
COCCn1c(SCC(=O)Nc2cc(C)on2)nc2cc(Cl)ccc2c1=O,0,0,0,0,72.0
COc1ccc(N(CC(=O)Nc2ccc3c(c2)OCO3)S(=O)(=O)c2ccc(C)cc2)cc1OC,0,0,0,54,0
COc1ccc(CN2CCN(c3ccccc3OC)CC2)c(OC)c1,0,0,0,91,0
CCCCCc1cc(=O)oc2c(C(CCN3CCN(c4ccccc4)CC3)c3ccc(N(C)C)cc3)c(OC)cc(OC)c12 (stereo not given),0,0,0,0,0
COc1ccccc1N1CCN(C(=O)c2ccco2)CC1,0,0,-,-,-
COc1cc(NC(=O)N2CCC(CN3CCCCCC3)CC2)cc(OC)c1OC,-,-,0,-,0
O=C(c1ccccc1)N1N=C(C(F)(F)F)CC1(O)c1ccccc1 (stereo not given),0,0,0,0,0
CCN(C(=O)c1c(OC)cccc1OC)c1nnc(-c2cccnc2)s1,0,0,0,0,52
COc1cc(-c2nc(C(=O)NC3CCCCC3)cc3c2[nH]c2ccccc23)cc(OC)c1OC,0,0,0,0,0
CC(C)CC(C(=O)NCc1ccc(F)cc1)N1Cc2ccccc2C1=O (stereo not given),-,-,0,-,0
O=C(NC(=O)N1CCN(c2cccc(Cl)c2)CC1)c1ccc(Cl)cc1,0,0,0,57,0
COc1ccc(Br)cc1CNC(=O)CCc1cn(Cc2ccc(C)cc2)c2ccccc12,-,-,-,-,0
COC(=O)C(Cc1ccccc1)NC(=O)CCNC(=O)c1ccc(Br)cc1 (stereo not given),0,0,-,-,39.6
N#CCC1c2ccccc2CCN1C(=O)Nc1ccc(C(F)(F)F)cc1 (stereo not given),0,0,0,65,0
COC(=O)c1ccccc1NC(=O)CSc1nnc(-c2ccc(C)cc2)o1,-,-,0,0,31.1
CCC12CCC3c4ccc(O)cc4CCC3C1CC(O)C2O (stereo not given),0,0,-,-,-
SMILES,D2 ag-1,D2 PAM-1,D2 ag-2,D2 antag,D2 PAM-2
COc1ccc(NC(=O)C2CCC(=O)N2S(=O)(=O)c2ccc(C)cc2)cc1Cl (stereo not given),0,0,0,33.6,0
NC(=O)CCCCC(=O)OCCCc1cccs1,0,0,0,0,31.3
CCOc1ccccc1C(=O)NC(C(=O)Nc1cccc(S(N)(=O)=O)c1)C(C)C (stereo not given),0,0,0,33,0
O=c1c2cc(N3CCOCC3)ccc2[nH]c(=S)n1CCCN1CCN(c2ccccc2F)CC1,-,-,70,84,0
Cc1cccn2c(=O)c3cc(C(=O)Nc4ccc(Cl)c(Cl)c4)sc3nc12,-,-,0,-,0
Cc1ccc(CN2CCC(CNc3ncnc4onc(-c5ccc(F)cc5)c34)CC2)cc1,-,-,0,-,0
COc1ccccc1Nc1nc(N)nc(CN2CCCCCC2)n1,0,0,0,0,0
COc1ccc(OC)c(/C=N/NC(=O)CCCC(=O)Nc2cccc(Br)c2)c1,0,0,0,68.5,0
O=C(CN1CCN(c2ccc(O)cc2)CC1)Nc1ccc2c(c1)OCCO2,?,0,36,0,0
COc1ccccc1C/C(N)=N/OC(=O)c1ccc(C)c([N+](=O)[O-])c1,?,145,-,-,0
Cn1c(=O)c2c(ncn2CC(N)=O)n(C)c1=O,0,0,0,0,0
COc1cccc(C(=O)NC2CC3CCC(C2)N3Cc2ccccc2)c1 (stereo not given),0,0,0,96,0
Cc1cccc(N2C(=O)C(CC(=O)Nc3cccc(F)c3)N(Cc3cccs3)C2=O)c1 (stereo not given),-,-,0,-,0
COC(=O)CSc1nnc(-c2ccc(S(=O)(=O)NCc3cccs3)cc2)o1,0,0,0,0,0
Cc1cccc(-n2c(CNC(=O)c3ccc(S(=O)(=O)N4CCCC4)cc3)n[nH]c2=S)c1,0,0,0,0,0
CC(=O)N(C)/C=C1\Sc2ccccc2C1=O,0,0,0,0,0
CCC(CC)C(=O)Nc1nnc2n1CCS2,-,-,0,-,0
C/C(=N/NC(=O)c1ccc(Br)o1)c1ccncc1,0,0,0,38,0
Cc1cc(OCC(=O)Nc2ccncc2)ccc1Cl,0,0,0,0,0
CCOc1ccc(N(CC(=O)NCCc2ccc(Cl)cc2)S(=O)(=O)c2c(C)[nH]c(=O)[nH]c2=O)cc1,0,0,0,0,32.1
Cc1ccc(NC(=S)NC2CC3CCCC(C2)N3Cc2cccs2)cc1 (stereo not given),0,0,0,72,0
Cc1ccccc1C(=O)Nc1ccc2oc(-c3ccc(Cl)c(Cl)c3)nc2c1,-,-,-,-,0
c1ccc(-c2ccccc2OCCCN2CCCCC2)cc1,0,0,0,43,0
COc1cc(OC)c(OC)cc1CN1CCCC(C(=O)c2sccc2C)C1 (stereo not given),0,0,0,0,0
COc1cccc(C(=O)CSc2nc3cccnc3n2C)c1,0,0,0,37,0
O=C(Nc1ccc(F)c(F)c1)C1CCN(S(=O)(=O)c2cccc3nonc23)CC1,0,0,0,0,30.2
